# Laboratory results: paper PMC4336329 (PLoS ONE, 2015)
# The whole screen tested about 310,000 compounds, of which about 14,000 (4.5%) showed an effect of 50% or more. Effects have a minus sign here. The sample holds strong results, similar compounds and a random draw of the others, so the mix is not that of the screen.
# Target: human ether-à-go-go-related gene (hERG) potassium channel (human, UniProt Q12809)
# Test: primary screen, population patch clamp on CHO cells stably expressing hERG; higher = less effect of the substance
# 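Note: peak tail current of the secondary pulse compared with the same well before compound.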
# human ether-à-go-go-related gene (hERG) potassium channel, sequence (Q12809 whole entry, looked up): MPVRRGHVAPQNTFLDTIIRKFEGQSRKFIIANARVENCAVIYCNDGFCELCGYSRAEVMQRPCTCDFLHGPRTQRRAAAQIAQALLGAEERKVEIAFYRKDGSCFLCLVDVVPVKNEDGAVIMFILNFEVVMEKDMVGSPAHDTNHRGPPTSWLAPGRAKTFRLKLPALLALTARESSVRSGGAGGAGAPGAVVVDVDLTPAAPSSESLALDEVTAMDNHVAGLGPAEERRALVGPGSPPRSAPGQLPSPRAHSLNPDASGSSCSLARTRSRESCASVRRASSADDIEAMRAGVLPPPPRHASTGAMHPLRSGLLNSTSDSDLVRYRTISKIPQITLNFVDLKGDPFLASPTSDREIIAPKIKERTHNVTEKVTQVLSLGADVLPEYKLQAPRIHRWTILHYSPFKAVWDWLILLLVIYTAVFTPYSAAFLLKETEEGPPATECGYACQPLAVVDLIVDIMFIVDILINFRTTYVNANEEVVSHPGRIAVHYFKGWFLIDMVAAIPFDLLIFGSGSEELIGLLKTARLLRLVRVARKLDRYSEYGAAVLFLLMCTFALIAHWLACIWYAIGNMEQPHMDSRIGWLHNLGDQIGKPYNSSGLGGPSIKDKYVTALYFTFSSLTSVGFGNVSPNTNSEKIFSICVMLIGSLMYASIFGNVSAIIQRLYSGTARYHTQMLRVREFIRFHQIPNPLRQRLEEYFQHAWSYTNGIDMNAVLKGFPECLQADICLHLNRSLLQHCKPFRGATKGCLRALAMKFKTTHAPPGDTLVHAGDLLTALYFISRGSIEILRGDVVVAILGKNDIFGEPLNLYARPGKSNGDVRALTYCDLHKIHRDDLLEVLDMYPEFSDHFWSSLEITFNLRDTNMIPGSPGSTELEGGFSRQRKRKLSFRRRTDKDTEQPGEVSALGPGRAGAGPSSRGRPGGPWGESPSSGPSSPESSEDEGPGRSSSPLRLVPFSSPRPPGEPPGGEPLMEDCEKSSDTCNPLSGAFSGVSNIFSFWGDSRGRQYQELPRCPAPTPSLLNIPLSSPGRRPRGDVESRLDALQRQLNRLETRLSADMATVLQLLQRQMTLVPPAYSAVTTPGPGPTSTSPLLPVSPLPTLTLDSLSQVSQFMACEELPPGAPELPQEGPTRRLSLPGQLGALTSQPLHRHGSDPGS
row,Compound,"hERG current change (%, negative = inhibition) at 10uM [%]"
1,Cc1cc(C)c2nc(N3CCC(C(=O)N4CCN(C(=O)c5ccco5)CC4)CC3)sc2c1,-77.1
2,CCN1CCCC1CNC(=O)C(=O)Nc1ccc(OC)cc1 (stereo not drawn),-5.95
3,Cn1cnc([N+](=O)[O-])c1SCC(O)CCl (stereo not drawn),15.9
4,CCN1CCN(CCCN(Cc2ccco2)C(=S)Nc2ccc(C)c(Cl)c2)CC1,-64.8
5,Fc1ccc(CNc2nc(-c3cccnc3)nc3ccccc23)cc1,-50.4
6,O=C(N/N=C/c1ccc([N+](=O)[O-])o1)c1cc(-c2ccc(-c3ccccc3)cc2)nc2ccccc12,17.7
7,O=C(CSc1nnc(CNc2ccccc2)o1)N1CCN(C(=O)c2ccco2)CC1,-17.3
8,Cc1cc(C)n2nc(C(=O)Nc3cccc(S(=O)(=O)N4CCCC4)c3)nc2n1,-2.92
9,O=C(Cn1cnc2c(nc3n2CCCCC3)c1=O)Nc1cccc(C(F)(F)F)c1,-52.3
10,COc1ccc(-n2nc(C(=O)NCC(=O)NCCCN3CCOCC3)c3ccccc3c2=O)cc1,3.4
11,Cc1cccc(N=C2NC(=O)/C(=C/c3cccs3)S2)c1,11.9
12,c1ccc(CSCc2cn3ccsc3n2)cc1,-4.45
13,O=C(C1=C[C@H](c2coc3ccccc3c2=O)C[C@H](OCc2ccc(CO)cc2)O1)N1CCN(Cc2ccc3c(c2)OCO3)CC1,-57.2
14,CCCOc1ccc(OCCOCCN2CCc3ccccc3C2)cc1,-64.7
15,COc1cc2nc(Nc3ccc(C)c(Cl)c3)nc(N)c2cc1OC.Cl,4.1
16,O=C(Nc1ccccc1N1CCCCC1)c1cc(S(=O)(=O)N2CCOCC2)ccc1Cl,-4.01
17,Cc1cccc(C(=O)N2CCC(n3nnc4cc(F)ccc43)CC2)c1,-34.8
18,CCC(Sc1ccc2nnc(-c3cccnc3)n2n1)C(=O)OC (stereo not drawn),-47
19,CC(C)(C)S(=O)(=O)c1nc2ccccc2s1,6.74
20,CC(C)(C)N=C1NN=C(c2cc3ccccc3o2)CS1,-9.99
21,CCCn1c(-c2cc(OC)c(OC)c(OC)c2)nc2nc3ccccc3nc21,-37.5
22,Cn1c(SCC(=O)N2CCCC2)nc2cccnc21,16.9
23,O=C(Nc1cc(=O)[nH]c2nc(-c3ccccc3)nn12)c1ccccc1Cl,15.3

row,Compound,"hERG current change (%, negative = inhibition) at 10uM [%]"
1,O=C(O)c1cc(NS(=O)(=O)c2ccc(NCc3ccccc3)c([N+](=O)[O-])c2)cc(C(=O)O)c1,20.9
2,Cc1cccc(N2C(=O)CC(NNc3nc4ccccc4s3)C2=O)c1 (stereo not drawn),10.6
3,Cc1cccc(-c2onc3ccc(C4(C)OCCO4)cc23)c1,-1.6
4,O=C(CS(=O)(=O)c1c[nH]c2ccccc12)NC1CCCCC1,-8.19
5,Oc1ccc(/C=N/Nc2nc(-c3cccnc3)nc3ccccc23)c(O)c1,-2.97
6,COc1ccc2c(=O)c3c(=O)n(Cc4ccco4)c(-c4ccco4)nc3oc2c1,-62.4
7,Br.Cn1c(=N)n(CC(=O)c2ccc(Cl)c(Cl)c2)c2ccccc21,-64.1
8,CC(C)CN1CCN(Cc2ccc(F)cc2Cl)CC1CCO (stereo not drawn),-34.4
9,CC(=O)c1cccc(NC(=O)c2ccco2)c1,7.09
10,CCN(Cc1ccccc1)S(=O)(=O)c1cc(C(=O)OC)n(C)c1,-32.9
11,CC1=CC(=O)C(C(C)C)=C/C1=N/OC(=O)c1cccc([N+](=O)[O-])c1,7.36
12,O=C1c2cccc(Cl)c2C(=O)c2c1cccc2N1CCCC1,-9.16
13,O=C(CN1C(=O)C2C3C=CC(C3)C2C1=O)N1CC=C(c2ccccc2)CC1 (stereo not drawn),-10.1
14,CCN1CCCC1CNCc1cccc(OC)c1OCc1ccc(F)cc1.Cl (stereo not drawn),-69.5
15,Cc1cc(C(=O)N(Cc2nnc(-c3ccc(Cl)cc3)o2)C(C)C)c2ccccc2n1,-58.5
16,CCC(=O)c1ccc(OCC(=O)NCC2COc3ccccc3O2)cc1 (stereo not drawn),-25.5
17,COc1cc(OC)cc(C(=O)NC2CCN(Cc3nnnn3Cc3ccc(F)cc3)CC2)c1,-3.98
18,Cc1ccc(Cn2c(N3CCN(C)CC3)nc3c2c(=O)[nH]c(=O)n3C)cc1,-14.9
19,O=C(Cc1ccccc1)Nc1cccc(-c2nc3ncccc3o2)c1,13.6
20,COc1ccc(C(c2nnnn2Cc2cccs2)N2CCN(c3ccccc3F)CC2)cc1 (stereo not drawn),4.04
21,Cn1cc(CN2CCC(Oc3ccc(C(=O)N4CCCCC4)cc3)CC2)cn1,8.81
22,CCOC(=O)N1CCC(N2Cc3cccc(C(=O)Nc4ccc(OCC)cc4)c3C2=O)CC1,9.07
23,Br.Cc1ccc(Cn2c(=N)n(CC(=O)c3ccc([N+](=O)[O-])cc3)c3ccccc32)cc1,-4.3

row,Compound,"hERG current change (%, negative = inhibition) at 10uM [%]"
1,C/C(=N/OC(=O)CC(C)C)c1cc(-c2ccc(Cl)cc2)no1,15
2,CCOC(=O)N1CCN(c2nc3ccccc3nc2C(C#N)C(=O)NCCc2ccccc2)CC1 (stereo not drawn),7.98
3,CCCCCCCNC1=CC(=O)CC(c2ccco2)C1 (stereo not drawn),-76.9
4,CN(C(=O)c1ccc(C#N)cc1)c1nnc(-c2cnccn2)s1,-8.93
5,COc1cc2[nH]c3c(N4CCN(c5ccccn5)CC4)ncnc3c2cc1OC,13.1
6,CSCCC(NC(=O)COc1ccccc1)C(=O)OCC(=O)c1cc2ccccc2o1 (stereo not drawn),8.62
7,CCN(CC)C(=O)Oc1ccc2c(=O)c(-c3ccc(OC)cc3)c(C)oc2c1,-35.8
8,Cc1cccc(Nc2ncnc(N)n2)c1,15.6
9,O=C(OCc1c(F)cccc1Cl)c1cnc2ccccc2n1,17.6
10,Cc1ccc(Cl)cc1N1CCN(C(=O)C2CCN(S(=O)(=O)c3cccnc3)CC2)CC1,-46
11,Cc1ccc2oc(=O)cc(CN3CCC(C)CC3)c2c1,10.8
12,CCOC(=O)C1CCN(S(=O)(=O)c2ccc3c4c2CC(=O)N4CC(C)S3)CC1 (stereo not drawn),-57.1
13,OC(CNCc1ccccc1F)(c1ccc(F)cc1)c1ccc(F)cc1,-26.7
14,CSCCC(NC(=O)c1ccccc1Cl)C(=O)NC1CCN(Cc2ccccc2)CC1 (stereo not drawn),-50.1
15,CCN1CCN(C(=S)Nc2ccc3nc(N4CCN(C)CC4)cc(C)c3c2)CC1,-2.94
16,Oc1cccc(C2c3[nH]c4ccccc4c3CCN2Cc2ccc3c(c2)CCO3)c1 (stereo not drawn),9.6
17,Cc1cc(N)n(-c2nc(-c3cccnc3)nc3ccccc23)n1,-27.4
18,O=C(NC(=S)Nc1ccccc1C(=O)O)c1ccc(-c2ccc(Br)cc2)o1,28.3
19,CCOCCn1c(CN2CCN(c3ccccc3)CC2)nc2c1c(=O)n(C)c(=O)n2C,-22.1
20,COc1ccc(-c2nc3ccccc3c(=O)n2-c2ccc(OC)cc2)cc1,-4.5
21,COc1ncnc2c1ncn2CC1COC(C)(C)O1 (stereo not drawn),15.9
22,CCc1cc2c(N3CCN(C(=O)c4ccco4)CC3)ncnc2s1,-77.7
23,Cc1cc(Cn2nc(-c3ccccc3)cc2C(=O)NCC2CC2)on1,9.32

row,Compound,"hERG current change (%, negative = inhibition) at 10uM [%]"
1,CCOC(=O)c1[nH]ncc1CN1CCCC(C(=O)c2cccc3ccccc23)C1 (stereo not drawn),-45.8
2,CC(C)(C)NC(=O)C(=O)NNC(=O)COc1ccc(Br)cc1,5.23
3,N#Cc1ccc(CSc2nnc(-c3ccncc3)n2CCc2ccccc2)cc1,-74.1
4,Cc1cccc(NS(=O)(=O)c2cc(Cl)ccc2Cl)n1,22.2
5,CCn1cc(/C=C/C(=O)Nc2ccn(Cc3c(F)c(F)cc(F)c3F)n2)cn1,-14.9
6,Cc1cccc(N(C(=O)Cn2nnc3ccccc32)C(C(=O)NC(C)(C)C)c2ccsc2)c1C (stereo not drawn),19.7
7,O=S(=O)(CCN1CCOCC1)c1ccc(OC(F)(F)F)cc1,2.9
8,CCOC(=O)N1CCN(C(=O)c2cnn3c(C(F)F)cc(-c4ccc(C)cc4)nc23)CC1,-0.653
9,Cn1nnc(NC(=O)/C=C/c2ccco2)n1,8.33
10,Cc1[nH]c2ccccc2c1CN1CCN(c2ccccn2)CC1,-52.7
11,CCc1cc(=O)oc2cc(OCC(=O)NCCCn3ccnc3)c(Cl)cc12,-28.5
12,Br.CC(C)CC1CC(C)(c2csc(NNC(=O)c3ccccc3)n2)OC1=O (stereo not drawn),-74.5
13,Cl.O=C(NN1CCN(Cc2ccccc2Cl)CC1)c1ccc(Cl)cc1,-10.6
14,CN(C)c1ccc(CNCC2CCCO2)cc1.Cl (stereo not drawn),10.5
15,Cc1cc([N+](=O)[O-])nn1CC(=O)Nc1ccccn1,5.51
16,CN1CCC(OC(=O)c2ccc(Br)cc2)CC1.Cl,-41.9
17,COCCN=C1N[C@@H](c2cccc(C(F)(F)F)c2)C(C(=O)OC)=C(C)N1Cc1ccccc1,-11.9
18,COc1ccc(CN2CCN(c3ccccc3F)CC2)cc1O,-66.5
19,CCOc1ccc(S(=O)(=O)NCCC(=O)OCC(=O)Nc2cc(C)on2)cc1,-44.1
20,COc1ccc(CN2CCN(c3ccccc3OC)CC2)c(OC)c1.O=C(O)C(=O)O,-64.2
21,CCN(C(=O)COC(=O)c1ccc(Cl)cc1N)C1CCCCC1,-9.34
